# GLP1R inv ag: inverse agonists of human GLP-1 receptor; HEK293 GLP-1R CRE-luciferase, luminescence, 24 h; GLP-1R form is constitutively active; Potency, µM (doses to about 38.3 µM), without a hit: at the top dose activity change, negative = inhibition, usual class: inhibitors; 410,000 compounds, 1.6% hits; note: potency is the fitted concentration of half-maximal effect; % is set by controls: 0 for no effect and ±100 for the full control effect; nearly all actives have a fitted effect of over 55% in size
#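 Inverse agonists were sought by their lowering of basal cAMP reporter luciferase output in HEK293 cells stably carrying constitutively active human GLP-1R, after 24 h compound treatment.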
# D3 ag: D3 dopamine receptor (human) agonism. AID 652048. P35462. max activation, %. D3R DiscoveRx beta-arrestin cells, luminescence, 90 min. 410,000 compounds, 0.58% hits; in the data active = max activation above about 30%; note: 0% is about no effect
# Target sequence (P35462 whole entry, looked up): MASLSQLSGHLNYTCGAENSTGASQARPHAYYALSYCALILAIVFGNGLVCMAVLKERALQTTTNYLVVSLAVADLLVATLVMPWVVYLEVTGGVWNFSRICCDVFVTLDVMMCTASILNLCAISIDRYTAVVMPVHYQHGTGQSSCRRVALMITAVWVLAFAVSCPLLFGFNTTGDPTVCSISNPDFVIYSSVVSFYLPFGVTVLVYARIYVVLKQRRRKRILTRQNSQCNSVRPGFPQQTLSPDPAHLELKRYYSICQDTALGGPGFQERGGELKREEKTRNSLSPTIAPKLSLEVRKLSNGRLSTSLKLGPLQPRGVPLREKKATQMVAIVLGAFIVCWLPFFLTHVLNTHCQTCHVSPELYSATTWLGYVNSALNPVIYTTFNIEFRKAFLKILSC
#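 Agonist-mode cell screen: cells plated at 1500/well and incubated overnight at 37 °C, then exposed to library compounds for 90 min at 37 °C. Detection reagent was added for 30–60 min at room temperature, and luminescence was read.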
# GLP1R ag: GLP-1 receptor (human) agonism; Potency, µM (highest dose often 45.6 µM), inactives show at the highest dose activation, hits mostly activators; P43220; 380,000 compounds, 0.007% hits; HEK293 GLP-1R CRE-luciferase, luminescence, 4-6 h; cells express a hypersensitive GLP-1R form; note: potency is the fitted concentration of half-maximal effect; % of control where 0% means no effect
# DRD3 antagonist: blocks the human D3 dopamine receptor. P35462. D3R cells, DiscoveRx beta-arrestin luminescence, antagonist mode; active compounds read low. max response, negative = inhibition, %. 360,000 compounds, 2.5% hits. AID 652054; in the data active = max response below about -50%; inconclusive = no clear call, values can overlap the other calls; note: % is set by controls: 0 for no effect and ±100 for the full control effect
#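 Cells expressing the human receptor were seeded at 1500 cells/well, incubated overnight at 37 degrees C in 5% CO2, then exposed to library compounds with dopamine controls for 90 minutes at 37 degrees C before luminescent detection.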
# Numbers without * were called inactive; ? = inconclusive; . = no result shown; [ ] = another dose, or the depositor's remark. Hits are enriched below; roughly 4.3% of the tested compounds scored in any of these assays. Unless noted, calls come from the whole dose curve; as a rule, active = well fitted curve in the direction sought with a large enough effect; inconclusive = small, poorly fitted or top-dose-only effect, or another doubt; inactive = no such curve, though single readings can be large; an effect the other way counts as inactive or inconclusive.
SMILES,GLP1R inv ag,D3 ag,GLP1R ag,DRD3 antagonist
CCNC(=O)N(CC)C[C@H]1N[C@@](Cc2ccccc2)(C(=O)OC)[C@H]2C(=O)N(C)C(=O)[C@@H]12,9%,46*,-3%,-7
CCc1ccccc1NC(=S)N(CCN(C)C)C(C)c1ccco1 (centres undefined),?,-4,13%,-146*
O=C(c1ccc(OC2CCN(Cc3ccccc3C(F)(F)F)CC2)cc1)N1CCCCC1,5µM*,-11,-4%,-23
Cc1ccc(CC#N)c(-c2c(CC#N)ccc(C)c2C)c1C,?,1,13%,-1
CC(C(=O)NC1CCCC1)n1c(C2CCCC2)nc2ccccc21 (centres undefined),10%,-7,.,-14
COc1cc(OC)c(C2CC(=O)N3CN(c4ccccc4)CSC3=C2C#N)cc1OC (centres undefined),2%,-1,11%,-21
CN1CCN(CCc2nc3cc(NC(=O)COc4ccc(Cl)cc4)ccc3n2C)CC1,10µM*,-17,4%,-18
CCN(CC)c1ccc(-n2cc3c(=O)n(C)c(=O)n(C)c3c2)cc1,1%,-4,12%,-55*
O=[N+]([O-])c1ccc(OCCCCN2CCc3ccccc3C2)cc1,?,-21,7%,-102*
CC(C)C[C@@H](CN1CCCC1CN1C(=S)NC[C@@H]1Cc1ccccc1)N1C[C@H](Cc2ccccc2)N(CC2CCCCCC2)C1=S (some centres undefined),7%,-4,1%,0
NC[C@@H]1O[C@@H](O[C@H]2[C@@H](O)[C@H](O[C@@H]3[C@@H](O)[C@@H](N)C[C@H](N)[C@H]3O[C@H]3O[C@H](CN)[C@@H](O)[C@@H](O)[C@H]3N)O[C@H]2CO)[C@H](N)[C@@H](O)[C@@H]1O,.,.,-2%,.
COc1cc(CN(C2CC2)S(=O)(=O)c2ccccc2Br)cc(OC)c1,10µM*,17,24%,30
COc1cc(NC(=O)c2cc([N+](=O)[O-])ccc2NC(=O)CNC2CCCCC2)cc(OC)c1,?,-9,18%,6
COc1ccc2c(c1)-c1nc(NC(=O)c3ccc(Cl)cc3)sc1CC2,10%,1,.,.
O=C(CN1C(=O)NC2(CCCc3ccccc32)C1=O)c1ccccc1F (centres undefined),-10%,-5,5%,-21
O=C(Oc1cccc2cccnc12)c1ccc(N2C(=O)C3C4CCC(C4)C3C2=O)cc1 (centres undefined),2.8µM*,-14,0%,?
Cc1nc2c(C#N)cnn2c2c1CCN2CC1CCCO1 (centres undefined),58%,43*,10%,1
O=C(CSc1nnc(-c2cccc(Cl)c2)o1)N1CCc2ccccc21,4%,3,.,.
O=S(=O)(Nc1cccc2c1CCCC2)c1cccc(C(F)(F)F)c1,10µM*,0,6%,-4
CC1CCN(CCCOc2ccc(OCc3ccccc3)cc2)CC1,?,0,-2%,-70*
C[C@H](NC(=O)c1nc[nH]c1C(=O)NCCCCCNC(=O)OC(C)(C)C)C(=O)OCc1ccccc1,13%,65*,-2%,171
COc1cc2c(cc1NC(=O)COc1cc(C)ccc1C)oc1ccccc12,13%,-5,.,.
Cc1cccc(C(C)(C)C)c1OCCN1CCCC1,-11%,-36,-1%,-93*
O=C1CCCCC1Sc1nnc(-c2ccc3c(c2)OCO3)o1 (centres undefined),3.2µM*,11,-5%,29
Cc1cc(N2CCN(C)CC2)nc2ccc(NC(=S)N3CCCCC3)cc12,10µM*,-9,19%,?
SMILES,GLP1R inv ag,D3 ag,GLP1R ag,DRD3 antagonist
COC(=O)C1=CN(c2cccc(C)c2)C=C(C(=O)OC)C1c1cc(OC)c(O)c([N+](=O)[O-])c1,0%,-5,-1%,-84*
Cc1cc(C)c(S(=O)(=O)Nc2ccc(-c3ccc(N4CCC(C)CC4)nn3)cc2)cc1C,?,-1,.,.
O=C(/C=C\Nc1ccc2c(c1)OCO2)c1cccs1,2.2µM*,3,-2%,7
O=C(CC1C(=O)NCCN1C(=O)Nc1ccc(Cl)cc1)Nc1ccc(F)cc1 (centres undefined),11µM*,-7,7%,-11
COc1cccc(COC(=O)C2CCN(C(=O)c3ccc(F)cc3)CC2)c1OC,-13%,2,7%,12
Cc1cc(C)cc(-n2c(C)nc3cc(C(=O)NCc4ccccc4Cl)ccc32)c1,11µM*,-9,.,.
Cc1ccc(NC(=O)CN2C(=O)C(c3ccccc3)=NC2(C)C)cc1C,-14%,6,.,.
O=C(NC(c1ccc(F)cc1)c1cnccn1)C1CCN(CCOc2ccc(Cl)cc2Cl)CC1 (centres undefined),?,-9,-2%,-71*
CCCN1C(=O)c2ccc(C(=O)Nc3nccs3)cc2C1=O,1%,-5,-14%,-20
COc1ccc(/C=C/C(=O)c2c(C)nc3ccccn23)cc1,0%,38*,4%,16
Cc1onc(-c2c(F)cccc2Cl)c1C(=O)NC1C(=O)N2C1SC(C)(C)C2C(=O)O (centres undefined),.,.,0%,.
OCCN1CCN(c2cc(-c3ccc(CO)cc3)nc3ccnn23)CC1,12%,-7,4%,?
Clc1cccc(NCc2nnc(SCc3ccc(Cl)cc3Cl)o2)c1,?,-12,-17%,-63*
COc1cccc(CN(C)C(=O)c2cc(-c3ccc(F)cc3)nc3ccccc23)c1,?,11,-14%,55
CC1CCCCC1NCC#CCOc1ccc(Cl)cc1 (centres undefined),11µM*,-2,-3%,-17
CC(=O)/C(N=Nc1cccc(C(F)(F)F)c1)=C(\C)O,2%,9,-3%,12
COc1ccccc1NC(=O)Cc1c(C(=O)O)[nH]c2ccc(Cl)cc12,10%,7,.,.
Cc1ncc(C23CC4CC(CC(C4)C2)C3)[nH]1,?,-5,5%,-55*
O=C(O)Cc1sc(Nc2ccccc2Cl)nc1-c1ccccc1,5%,7,0%,.
COc1ccc(OC)c(CC(=O)NC(c2ccccc2)c2ccccc2)c1,-3%,0,14%,3
O=[N+]([O-])c1cc(-c2nc(-c3ccncc3)no2)ccc1NCc1ccccc1,16%,-14,.,.
COc1cc(OC)c(OC)cc1CN1CCCC(C(=O)c2ccccc2SC)C1 (centres undefined),-14%[0.307 µM],-7,1%,-61*
Cc1c(C(=O)N2CCN(C(c3ccccc3)c3ccccc3)CC2)oc2ccccc12,4.5µM*,-2,-7%,?
Cc1cccc(N(C)S(=O)(=O)c2cc3[nH]c(=O)c(=O)[nH]c3cc2C)c1,28%,6,.,.

# Assay outcomes from PubChem BioAssay.
